For six compounds, z-score and composite z-score results are on record in PubChem BioAssay.

A short description of experiment [1]: optical density shifts of acrAB sulA E. coli – strain DRC41, OD650, 48 h, E. coli filamentation inducer project, primary screen (AID 1152).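 Note: E. coli MC1000 strain DRC41 lacking acrAB efflux pump and sulA.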 As to conditions: higher = more signal, called active from +8 up or from −8 down.
Experiment [2] can be described thus: probe aLefty1 binding on compound microarray – biochemical, small-molecule microarray, 635/667 nm fluorescence, primary screen (AID 1153).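 Note: score merges spot fluorescence with signal-to-noise ratio from the scanned slide images.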 As to conditions: higher = more signal.
Experiment [3] is described as follows: plasmodial surface anion channel blockers, osmotic lysis – cell-based, P. falciparum Indochina, OD700, 1 h, primary screen (AID 1154). The following applies: P. falciparum Indochina infected RBC osmotic lysis, higher = more signal, called active from +8 up or from −8 down.
The nature of experiment [4]: plasmodial surface anion channel blockers, osmotic lysis – cell-based, P. falciparum Indochina, OD700, 2 h, primary screen (AID 1155).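 Note: lysis reports solute entry through the parasite surface anion channel PSAC.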 The following applies: P. falciparum Indochina infected erythrocytes, higher = more signal, called active from +8 up or from −8 down.
Experiment [5] is described as follows: changes in parasitized red cell lysis, either direction – P. falciparum Indochina, OD700, 3 h, PSAC antagonist project, primary screen (AID 1156). The following applies: P. falciparum-infected erythrocytes, osmotic lysis, higher = more signal, called active from +8 up or from −8 down.
Experiment [6] in a line: plasmodial surface anion channel blockers, osmotic lysis – cell-based, P. falciparum Indochina, OD700, 18 h, primary screen (AID 1157). The following applies: P. falciparum Indochina infected erythrocytes, osmotic lysis OD700, 18 h; higher = more signal, called active from +8 up or from −8 down.
Experiment [7] is described as follows: S6 kinase pathway phospho-S6 level changes – cell-based, A549, cytoblot, luminescence, serum-stimulated, primary screen (AID 1158).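 Note: serum-stimulated A549 lung adenocarcinoma cells; signal is phosphorylated S6 detected by cytoblot immunostaining with HRP secondary.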 As to conditions: 5 h, higher = more signal.
Experiment [8] deals with NADPH oxidase 2 (Homo sapiens) (UniProt P04839). In words: compounds shifting NOX2 Amplex Red fluorescence – cell-based, HEK293-NOX2, PMA-stimulated, NOX inhibitor project, primary screen (AID 1159). Note: test concentration not given here. As to conditions: 45 min, higher = more signal, called active from +8 up or from −8 down.
Sequence of NADPH oxidase 2 (Homo sapiens) (P04839 whole entry, looked up): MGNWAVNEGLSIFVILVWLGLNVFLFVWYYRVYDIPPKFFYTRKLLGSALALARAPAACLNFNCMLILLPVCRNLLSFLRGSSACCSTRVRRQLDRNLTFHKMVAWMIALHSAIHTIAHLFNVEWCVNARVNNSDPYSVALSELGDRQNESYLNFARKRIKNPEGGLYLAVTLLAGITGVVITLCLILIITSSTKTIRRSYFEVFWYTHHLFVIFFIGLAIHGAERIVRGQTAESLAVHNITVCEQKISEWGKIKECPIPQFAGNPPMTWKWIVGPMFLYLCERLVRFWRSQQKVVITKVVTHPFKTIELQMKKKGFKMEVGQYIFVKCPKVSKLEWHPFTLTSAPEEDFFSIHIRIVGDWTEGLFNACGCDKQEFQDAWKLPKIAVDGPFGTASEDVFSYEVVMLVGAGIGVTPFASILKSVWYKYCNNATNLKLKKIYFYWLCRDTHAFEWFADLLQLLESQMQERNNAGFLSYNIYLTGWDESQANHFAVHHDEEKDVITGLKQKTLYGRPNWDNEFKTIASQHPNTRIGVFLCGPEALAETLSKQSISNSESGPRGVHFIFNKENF
Experiment [9] addresses NADPH oxidase 4 (Homo sapiens) (UniProt Q9NPH5). Description: compounds shifting NOX4 Amplex Red fluorescence – cell-based, HEK293-NOX4, tetracycline-induced, NOX inhibitor project, primary screen (AID 1160). As to conditions: HEK293-NOX4, Amplex Red H2O2 fluorescence, 45 min; higher = more signal, called active from +8 up or from −8 down.
Experiment [10] deals with NADPH oxidase 5 (Homo sapiens) (UniProt Q96PH1). In words: compounds shifting NOX5 Amplex Red fluorescence – cell-based, HEK293-NOX5, NOX inhibitor project, primary screen (AID 1161). As to conditions: HEK293-NOX5, ionomycin, 45 min, higher = more signal.
Sequence of NADPH oxidase 5 (Homo sapiens) (Q96PH1 whole entry, looked up): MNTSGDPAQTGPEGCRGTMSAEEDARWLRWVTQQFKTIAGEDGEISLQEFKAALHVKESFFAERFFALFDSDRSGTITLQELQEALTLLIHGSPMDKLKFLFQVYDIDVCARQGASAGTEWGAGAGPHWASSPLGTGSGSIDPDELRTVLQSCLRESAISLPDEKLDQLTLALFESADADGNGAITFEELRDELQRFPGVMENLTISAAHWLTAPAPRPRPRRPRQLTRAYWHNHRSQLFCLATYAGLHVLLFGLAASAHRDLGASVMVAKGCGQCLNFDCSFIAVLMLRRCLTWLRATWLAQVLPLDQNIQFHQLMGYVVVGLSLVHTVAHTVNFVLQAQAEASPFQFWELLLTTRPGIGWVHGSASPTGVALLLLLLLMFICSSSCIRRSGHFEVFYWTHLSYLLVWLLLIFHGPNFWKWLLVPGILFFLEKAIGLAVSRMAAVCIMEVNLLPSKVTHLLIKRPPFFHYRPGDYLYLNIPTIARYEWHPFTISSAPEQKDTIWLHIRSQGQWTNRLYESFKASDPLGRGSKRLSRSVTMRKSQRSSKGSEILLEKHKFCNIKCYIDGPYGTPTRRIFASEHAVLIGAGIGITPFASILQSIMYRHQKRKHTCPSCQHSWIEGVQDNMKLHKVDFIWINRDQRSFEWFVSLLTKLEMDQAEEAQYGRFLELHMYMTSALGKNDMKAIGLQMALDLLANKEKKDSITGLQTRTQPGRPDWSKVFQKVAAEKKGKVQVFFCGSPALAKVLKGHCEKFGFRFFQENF
Experiment [11] can be described thus: compound effects on lung adenocarcinoma cell viability – A549, calcein-AM fluorescence, 48 h, basal, profiling panel (AID 1162). Note: test concentration not given here. The following applies: higher = more signal.
Experiment [12] in a line: compound effects on differentiated 3T3-L1 adipocyte viability – cell-based, 3T3-L1 adipocytes, calcein-AM fluorescence, 48 h, basal, profiling panel (AID 1163). Note: test concentration not given here. The following applies: 3T3-L1 adipocytes viability, higher = more signal.
A short description of experiment [13]: compound effects on hepatocellular carcinoma cell viability – HepG2, calcein-AM fluorescence, 48 h, basal, profiling panel (AID 1164). Note: test concentration not given here. As to conditions: higher = more signal.
The nature of experiment [14]: compound effects on multiple myeloma cell viability – MM1S, calcein-AM fluorescence, 48 h, basal, profiling panel (AID 1165).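 Note: viability of MM1S multiple myeloma cells under basal unstimulated conditions; test concentration not given here.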 The following applies: higher = more signal.
A short description of experiment [15]: calcein-AM signal in unstimulated myeloma cells – cell-based, calcein-AM fluorescence, 48 h, PK04 Diversity Set, profiling panel (AID 1166).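 Note: cells grown under basal conditions without added stimulus; test concentration not given here.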 As to conditions: RPMI8226 myeloma viability, higher = more signal.
A short description of experiment [16]: JC-1 mitochondrial signal, unstimulated HepG2 cells – cell-based, JC-1 fluorescence, 24 h, 100 nL compound, profiling panel (AID 1167). Note: test concentration not given here. The following applies: HepG2 mitochondrial potential, higher = more signal.
Experiment [17] can be described thus: JC-1 mitochondrial signal, unstimulated adipocytes – cell-based, JC-1 fluorescence, 3T3-L1 adipocytes, 24 h, 100 nL compound, profiling panel (AID 1168). Note: test concentration not given here. The following applies: JC-1 mitochondrial fluorescence, higher = more signal, called active from +8 up or from −8 down.
Experiment [18] can be described thus: JC-1 mitochondrial signal, unstimulated myeloma cells – cell-based, JC-1 fluorescence, RPMI8226, 24 h, 100 nL compound, profiling panel (AID 1169). Note: test concentration not given here. The following applies: JC-1 mitochondrial potential fluorescence, higher = more signal.
The nature of experiment [19]: JC-1 mitochondrial signal, unstimulated MM1S myeloma – cell-based, JC-1 fluorescence, 24 h, 100 nL compound, profiling panel (AID 1170). Note: test concentration not given here. The following applies: MM1S mitochondrial potential, higher = more signal.
Experiment [20] in a line: resazurin metabolic signal in A549 cells – cell-based, resazurin fluorescence, 24 h, PK04 Diversity Set, profiling panel (AID 1171). Note: test concentration not given here. The following applies: A549 viability, higher = more signal, called active from +8 up or from −8 down. On the technique in general: The colour change of resazurin is a common sign of viable cells or microbes.

Activity calls are given as the source filed them.

Sequence of NADPH oxidase 4 (Homo sapiens) (Q9NPH5 whole entry, looked up): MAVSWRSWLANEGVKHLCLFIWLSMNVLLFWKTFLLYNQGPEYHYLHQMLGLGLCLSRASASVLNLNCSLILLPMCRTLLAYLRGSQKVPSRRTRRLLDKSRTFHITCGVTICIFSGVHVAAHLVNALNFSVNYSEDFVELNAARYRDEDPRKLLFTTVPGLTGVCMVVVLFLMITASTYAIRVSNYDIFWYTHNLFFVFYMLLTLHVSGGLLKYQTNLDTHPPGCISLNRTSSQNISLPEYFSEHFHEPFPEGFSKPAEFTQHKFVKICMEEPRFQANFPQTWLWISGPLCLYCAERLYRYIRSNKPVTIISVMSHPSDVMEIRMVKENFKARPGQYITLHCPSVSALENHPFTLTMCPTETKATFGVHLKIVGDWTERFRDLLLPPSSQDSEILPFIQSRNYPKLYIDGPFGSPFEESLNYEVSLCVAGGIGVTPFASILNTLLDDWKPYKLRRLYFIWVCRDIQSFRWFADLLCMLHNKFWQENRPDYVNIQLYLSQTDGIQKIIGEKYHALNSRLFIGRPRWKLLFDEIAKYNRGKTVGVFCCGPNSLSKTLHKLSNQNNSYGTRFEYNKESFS

For the compound `CC1CC/C=C\[C@H]2OC34C=CCN(c5ccc6ccccc6c5)C(=O)[C@H]3N(CCCO)C(=O)[C@@H]4C2C(=O)O1` (stereo not given in full), the z-score in experiment [1] was -0.866 (inactive); in experiment [3], 1.33 (inactive); in [4], 0.398 (inactive); in [5], -0.0069 (inactive); in [6] it was 0.357 (inactive); in experiment [7] it was -0.0819. Further, the z-score in experiment [8] is 1.84 (inactive); in experiment [9] it was -1.18 (inactive); in experiment [10], 2.84; in experiment [11], -0.391; in [12], -0.229; in [13], -0.597. For the same compound, the z-score in experiment [14] was -0.144; in [15], -0.143; in experiment [16], -0.519; in experiment [17] it was -0.856 (inactive); in experiment [18] it was 0.17; in experiment [19] it was 0.707. Also, the z-score in [20] was -0.525 (inactive). Further, in experiment [2], the composite z-score was -0.138.

Turning to `O=C(O)[C@@H]1[C@@H]2C(=O)N(c3ccccc3)C(=O)[C@@H]2C[C@@H]1Sc1ccccc1`, the z-score is -1.52 (inactive) in experiment [1]; 0.919 (inactive) in [3]; 0.544 (inactive) in experiment [4]; 0.0175 (inactive) in experiment [5]; 0.631 (inactive) in [6]; -0.381 in experiment [7]. Moreover, the z-score in experiment [8] was 0.312 (inactive); in experiment [9], -0.541 (inactive); in experiment [10], -0.295; in experiment [11], -0.653; in experiment [12], -0.832; in [13], -1.32. Moreover, the z-score in experiment [14] was -0.939; in experiment [15] it was -0.616; in experiment [16], -0.829; in experiment [17] it was -0.867 (inactive); in experiment [18], 0.718; in experiment [19], -0.773. Further, the z-score in [20] was 0.0964 (inactive). In experiment [2], the composite z-score was -0.0573.

On to `CCOC(=O)C[C@H]1[C@H](OC(=O)c2ccccc2-c2ccccc2)[C@@H](NC(=O)c2ccc3ccccc3c2)c2cc(OCCCO)ccc2N1C(=O)c1ccccc1`, for which the z-score is 0.142 (inactive) in experiment [1]; 1.05 (inactive) in [3]; 0.844 (inactive) in experiment [4]; 0.652 (inactive) in experiment [5]; 0.23 (inactive) in experiment [6]; -0.0193 in experiment [7]. The z-score in experiment [8] was 0.595 (inactive); in experiment [9], 0.89 (inactive); in experiment [10], 1.53; in [11], 0.065; in [12], 0.257; in [13], -0.336. Further, the z-score in [14] is -0.306; in [15], -0.604; in experiment [16], 0.579; in experiment [17], 0.633 (inactive); in experiment [18], -0.25; in experiment [19], 0.171. In addition, in [20], the z-score was -0.385 (inactive). Moreover, the composite z-score in [2] was -0.152.

For the compound `COCCOC(=O)N1C(=O)[C@@]2(c3cc(C#CC4=CCCCC4)ccc31)[C@H](c1ccccc1OCCO)N1[C@H](c3ccccc3)[C@H](c3ccccc3)OC(=O)[C@H]1[C@@H]2C(=O)N1CCN(c2ncccn2)CC1`, the z-score is 0.978 (inactive) in [1]; 1.04 (inactive) in experiment [3]; -0.579 (inactive) in experiment [4]; 0.281 (inactive) in experiment [5]; -0.492 (inactive) in experiment [6]; 0.65 in experiment [7]. Moreover, the z-score is 0.976 (inactive) in [8]; 0.868 (inactive) in experiment [9]; 1.32 in experiment [10]; -1.17 in [11]; 0.956 in experiment [12]; 0.195 in [13]. Further, the z-score in experiment [14] is -0.118; in [15] it was -1.92; in experiment [16] it was 0.259; in [17] it was 2.14 (inactive); in experiment [18], -0.423; in [19], -1.19. Also, the z-score in experiment [20] is 0.753 (inactive). In [2], the composite z-score worked out at 1.04.

As to `COC(=O)[C@@]1(Cc2ccc(F)cc2)[C@H]2c3cc(C(=O)N4CCCC4)n(CCc4c[nH]c5ccccc45)c3C[C@H]2CN1C(=O)c1ccccc1`, the z-score in experiment [1] was -2.35 (inactive); in experiment [3], 2.02 (inactive); in [4], 0.946 (inactive); in experiment [5], 0.805 (inactive); in [6], 1.06 (inactive); in [7] it was -0.142. Besides, the z-score is 0.515 (inactive) in [8]; 0.988 (inactive) in [9]; 1.9 in experiment [10]; -1.41 in experiment [11]; -0.743 in experiment [12]; -1.33 in experiment [13]. Moreover, the z-score in experiment [14] is -1.57; in experiment [15], -3.02; in experiment [16] it was 0.28; in experiment [17], -0.222 (inactive); in [18] it was -0.915; in experiment [19] it was -1.21. Further, the z-score in experiment [20] is -1.22 (inactive). Also, the composite z-score in experiment [2] stood at 1.04.

For `COC(=O)C1=CC(CCCO)=CC(c2cccs2)N(C)C=C1C(=O)OC` (stereo not given), the z-score in experiment [1] is -0.35 (inactive); in experiment [3], 2.47 (inactive); in experiment [4], 0.596 (inactive); in experiment [5], 0.148 (inactive); in experiment [6], 0.426 (inactive); in experiment [7] it was -0.481. The z-score in [8] is 0.467 (inactive); in experiment [9], -1.36 (inactive); in experiment [10] it was 0.931; in experiment [11] it was -0.253; in [12] it was 0.483; in experiment [13] it was -0.818. For the same compound, the z-score in experiment [14] was 0.347; in [15], 0.959; in experiment [16] it was -0.386; in experiment [17], -0.195 (inactive); in [18] it was -0.294; in [19], 0.549. Also, in experiment [20], the z-score is -0.28 (inactive). The composite z-score in [2] amounted to 0.147.
